The whole screen tested about 340,000 compounds, of which about 8,500 (2.5%) were called active.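 The calls were made as follows: active = melting temperature shift of at least 10% of the positive control shift, at one fixed dose; inactive = the rest.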 Only a selection was taken, and actives are over-represented in it overall.
system: Glutamate receptor ionotropic, NMDA 3A (GRIN3A) ligand-binding domain; experiment: NR3A LBD thermal stabilization by compounds – biophysical, differential scanning fluorimetry, uHTS, primary screen (AID 1259313); conditions: at 25 µM, stronger effect = higher value, 0% = protein alone, 100% = glycine-bound protein

Compound | Tm shift relative to glycine control
COc1ccc(CCNC(=O)COC(=O)Cc2ccccc2F)cc1 | 1.52% (inactive)
O=C1CN(C(=O)CN2C(=O)NC3(CCCCC3)C2=O)c2ccccc2N1 | -0.31% (inactive)
Cc1cc(C)nc(/N=C2\NC(=O)CC(C(=O)O)N2c2ccc(Cl)cc2Cl)n1 (stereo not given) | -1.26% (inactive)
CCCCC/C=C/C1=CC(=O)C[C@H](c2ccc(Cl)cc2)C1 | -2.27% (inactive)
CCC[C@@H]1C[C@@]1(CCC)[C@@H](NC(=O)c1ccccc1)c1ccc(C(=O)OC)cc1 | -0.95% (inactive)
COC(=O)C1=C(C)N(C)C(=O)NC1c1ccc([N+](=O)[O-])o1 (stereo not given) | -3.85% (inactive)
Cc1c(Br)ccc(NC(=O)COc2ccccc2C(N)=O)c1C | -0.92% (inactive)
O=C(NCCCN1CCOCC1)c1cnn2c(-c3ccccc3)cc(-c3ccccc3)nc12 | -3.89% (inactive)
COc1cc2ccccc2cc1C(=O)Nc1ccncc1 | -12.5% (inactive)
C#CCOCCOCCOCCNc1nc(N2CCN(C(=O)CCCCCCCCCCNC(=O)[C@H](CCCCN)n3cc(C)nn3)CC2)nc(N2CCN(C(=O)CCCCCCCCCCNC(=O)[C@H](CO)n3cc(CCCSC)nn3)CC2)n1 | 24.7% (active)
Cc1ccccc1NCC(=O)N/N=C\c1ccc([N+](=O)[O-])s1 | 11.5% (active)
O=C(/C=C/c1ccc2c(c1)OCCO2)c1ccc(O)cc1 | 13.4% (active)
Cc1ccccc1N/C(SCc1ccc(Cl)cc1)=C(/C#N)C(N)=O | -24% (inactive)
N#Cc1ccc(C(c2nnnn2CCc2ccccc2)N2CCCCCC2)cc1 (stereo not given) | 1.53% (inactive)
O=C(CCC(=O)c1cccs1)Nc1nc2ccccc2s1 | -1.65% (inactive)
CC(Sc1sc(=S)sc1SC(C)C(=O)O)C(=O)O (stereo not given) | 3.28% (inactive)
Cc1cc(C)c(NC(=O)CN2C(=O)NC(Cc3ccccc3)C2=O)c(C)c1 (stereo not given) | 0.16% (inactive)
O=C1c2ccccc2C(O)N1Cc1ccccc1 (stereo not given) | 0.38% (inactive)
Cc1cc(C)cc(OCC(=O)OCC(=O)NC2CCCC2)c1 | 1.75% (inactive)
O=C(Nc1ccc(OCC(=O)N2CCOCC2)cc1)c1cc(F)c(F)cc1Cl | -1.28% (inactive)

Compound | Tm shift relative to glycine control
CN(C)CCCNC(=S)NCc1ccc(Cl)cc1 | 2.67% (inactive)
Cc1cc(Cl)c2oc(C(=O)NC(C)c3ccncn3)c(C)c2c1 (stereo not given) | -2.04% (inactive)
COc1ccccc1/C=N/N1CCN(Cc2ccccc2Cl)CC1 | 3.27% (inactive)
CCOC(=O)c1c(-c2ccccc2)oc2cc(Br)c(O)cc12 | 13.8% (active)
CCOC(=O)C1CCN(C(=O)c2cccc(S(=O)(=O)N(CC)c3ccccc3)c2)CC1 | 0.33% (inactive)
Cn1cccc1C(=O)N1CCc2ccccc2C1 | 38.1% (active)
CCCCn1c(SCc2ncc(-c3ccccc3)o2)nc2cc(S(N)(=O)=O)ccc21 | -10.6% (inactive)
Cc1ccc(-n2cc3ccc([N+](=O)[O-])cc3n2)cc1 | 13.3% (active)
O=C1c2ccccc2NC(c2ccc(-c3cccc(Cl)c3)o2)N1O (stereo not given) | -0.47% (inactive)
COc1ccc(C(c2nnnn2Cc2cccs2)N2CCN(c3ccccc3)CC2)cc1OC (stereo not given) | 0% (inactive)
Cc1ccc(NC(=O)O/N=C/c2cccc([N+](=O)[O-])c2)cc1 | 15.8% (active)
CCOc1ccc(NC(=O)CC2C(=O)N(c3ccccc3)C(=O)N2CCOC)cc1 (stereo not given) | -0.16% (inactive)
Cc1nc2cc(C(F)(F)F)ccc2n1CCNc1nc(-c2cc(Cl)c(N)c(Cl)c2)cs1 | -2.53% (inactive)
COCc1nc2ccccc2n1Cc1ccccc1Br | -1.6% (inactive)
COc1cc2[nH]c(=S)n(Cc3ccc(C)o3)c(=O)c2cc1OC | 13.2% (active)
O=C(COc1ccc([N+](=O)[O-])cc1Cl)Nn1cnnc1 | 1.68% (inactive)
COC(=O)c1c(-c2ccsc2)oc2ccc(-c3cc(OC)c(OC)c(OC)c3)cc12 | 14.2% (active)
COc1cc(/C=C2\Oc3ccc(C#Cc4ccc(O)cc4)cc3C2=O)cc(OC)c1 | 16.2% (active)
O=C(Nc1ccc2oc(-c3ccccc3F)nc2c1)c1ccco1 | -4.92% (inactive)
Cc1nc(C)c(-c2nnc(-c3cccc(S(=O)(=O)N(C)C)c3)o2)cc1C(=O)NN | 4.67% (inactive)

Compound | Tm shift relative to glycine control
CC(C)OC(=O)c1ccc(NCc2cc(O)ccc2O)cc1Cl | -1.69% (inactive)
O=C(Cc1ccccc1)Nc1ccc(C(=O)Nc2ccccc2C(=O)O)cc1 | 0.78% (inactive)
CCCCN(CC)C(=O)C1CCCN(S(=O)(=O)c2cccc3nsnc23)C1 (stereo not given) | -4.45% (inactive)
O=c1c2ccccc2nc2n1C(CSc1ccc(F)cc1)CN2 (stereo not given) | -3.8% (inactive)
CN(C(=O)Cn1nnc(-c2ccc(F)cc2)n1)C1CCS(=O)(=O)C1 (stereo not given) | 0.08% (inactive)
CC(C)(C)c1cc2cccnc2n1Cc1ccccc1 | -1.7% (inactive)
CCOc1ccc(NC(=O)c2ccc(CSc3nnnn3C)cc2)cc1 | 26.8% (active)
O=C(CNC(=O)c1ccco1)NNC(=O)c1ccc(Br)cc1 | 0.51% (inactive)
O=C(Nc1ccc(N2CCOCC2)cc1)c1ccc(-c2ccccc2[N+](=O)[O-])o1 | -2.01% (inactive)
O=C(CSc1ccc(-c2ccccn2)nn1)Nc1ccccc1 | -2.4% (inactive)
COc1cc(/C=C2\SC(=O)NC2=O)ccc1OCc1ccc(Cl)nc1 | 25.9% (active)
C=CCN(c1ccc(Cl)cc1)S(=O)(=O)c1cccc(C(=O)OCC(=O)N(C)C)c1 | -2.3% (inactive)
O=C(N/N=C/c1ccc(Cl)cc1)c1nc2ccc([N+](=O)[O-])cc2c(=O)[nH]1 | 1.51% (inactive)
COc1ccc(CCNC(=O)COC(=O)c2cc(=O)c3ccccc3o2)cc1 | -0.35% (inactive)
COc1ccc(CCNC(=O)C(=O)NCC2CCNCC2)cc1OC | -0.1% (inactive)
COc1cccc(C=CC(=O)C=CC=Cc2ccccc2)c1 | -1.98% (inactive)
O=C(/C=C/NCc1ccc(F)cc1)c1ccccc1 | 0.09% (inactive)
CCOC(=O)C1CCCN(C(=O)Cn2ncc3c(=O)oc4ccc(C)cc4c32)C1 (stereo not given) | -4.2% (inactive)
O=C(Cn1c(-c2ccc(Cl)cc2)noc1=O)N1CCN(c2ccccc2F)CC1 | -0.09% (inactive)
COc1ccc(S(=O)(=O)N2CCOCC2)cc1NC(=O)CSc1nnc(NC2CC2)s1 | 1.84% (inactive)
